Holding throughout (assay): DAPPL (digital affinity profiling via proximity ligation, sequencing); 10 mM Tris-HCl pH 7.5, 50 mM NaCl, 1 mM DTT, 4% glycerol, room temperature, 30 min; GST-TFs on glutathione beads, 16-mer random dsDNA library, 0.1% formaldehyde crosslink after washing; high values mean tight binding
For one assay, the target named is T1, FEV (Homo sapiens, UniProt Q99581 1-238).
T1 sequence: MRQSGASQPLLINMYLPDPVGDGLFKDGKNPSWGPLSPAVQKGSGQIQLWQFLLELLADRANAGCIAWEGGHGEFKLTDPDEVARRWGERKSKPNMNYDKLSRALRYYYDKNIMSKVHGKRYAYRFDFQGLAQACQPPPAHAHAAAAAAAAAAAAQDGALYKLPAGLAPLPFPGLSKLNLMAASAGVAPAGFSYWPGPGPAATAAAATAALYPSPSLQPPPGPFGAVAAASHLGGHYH
The note with it: protein: recombinant; tags: N-terminal GST; dsDNA, one strand shown. An outline of the steps: (§1)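 Sequencing on an Illumina NextSeq500 followed washing, crosslinking with 0.1% formaldehyde, proximity ligation (BsaI/T4 ligase, 1 h, 37 °C) and PCR amplification of pools that had been incubated for 30 min at room temperature with 200 nmole of a random double-stranded 16-mer DNA library in Tris/NaCl/DTT/glycerol buffer. Each pool held DNA-barcoded human transcription factors, expressed in yeast as GST fusions and captured on glutathione beads, plus a tag-only sample. Binding signal is a hexamer's read frequency for a factor divided by its frequency in the tag-only sample.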

Another assay concerns the target ETV5 (Homo sapiens, UniProt P41161 1-510). The note with it: protein: recombinant; tags: N-terminal GST; dsDNA, one strand shown. An outline of the steps:
as §1

The target in the next assay is HSF1 (Homo sapiens, UniProt Q00613 1-529). The settings on record: protein: recombinant; tags: N-terminal GST; chain copies: 3; dsDNA, one strand shown. An outline of the steps: as §1
In another assay the target is T2, SPIC (Homo sapiens, UniProt Q8N5J4 1-248).
T2 sequence: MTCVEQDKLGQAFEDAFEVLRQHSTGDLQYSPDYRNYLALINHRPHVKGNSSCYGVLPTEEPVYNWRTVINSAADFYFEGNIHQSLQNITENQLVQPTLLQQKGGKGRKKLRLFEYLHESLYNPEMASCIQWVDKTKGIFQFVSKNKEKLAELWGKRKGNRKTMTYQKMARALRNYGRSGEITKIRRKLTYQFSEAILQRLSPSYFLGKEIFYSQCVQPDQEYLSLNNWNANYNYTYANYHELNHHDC
The note with it: protein: recombinant; tags: N-terminal GST; dsDNA, one strand shown. The procedure, abridged:
as §1

In a further assay the target is ELF4 (Homo sapiens, UniProt Q99607 1-663). The note with it: protein: recombinant; tags: N-terminal GST; dsDNA, one strand shown. An outline of the steps: as §1
A further assay has as its target T3, ELK4 (Homo sapiens, UniProt P28324-2 1-405).
T3 sequence: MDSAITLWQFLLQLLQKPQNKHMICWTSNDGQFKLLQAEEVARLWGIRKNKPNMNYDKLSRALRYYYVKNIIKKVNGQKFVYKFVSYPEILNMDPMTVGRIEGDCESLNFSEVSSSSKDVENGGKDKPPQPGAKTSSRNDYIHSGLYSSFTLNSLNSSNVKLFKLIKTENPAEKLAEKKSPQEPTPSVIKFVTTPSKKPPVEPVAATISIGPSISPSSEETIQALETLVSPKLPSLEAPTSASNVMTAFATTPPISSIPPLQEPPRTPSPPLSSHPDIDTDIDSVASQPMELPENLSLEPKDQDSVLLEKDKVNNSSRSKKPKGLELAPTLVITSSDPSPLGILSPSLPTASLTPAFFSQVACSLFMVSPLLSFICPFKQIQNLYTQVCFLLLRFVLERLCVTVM
The settings on record: protein: recombinant; tags: N-terminal GST; dsDNA, one strand shown. An outline of the steps:
as §1

For another assay, the target named is T4, ETV2 (Homo sapiens, UniProt O00321 1-342).
T4 sequence: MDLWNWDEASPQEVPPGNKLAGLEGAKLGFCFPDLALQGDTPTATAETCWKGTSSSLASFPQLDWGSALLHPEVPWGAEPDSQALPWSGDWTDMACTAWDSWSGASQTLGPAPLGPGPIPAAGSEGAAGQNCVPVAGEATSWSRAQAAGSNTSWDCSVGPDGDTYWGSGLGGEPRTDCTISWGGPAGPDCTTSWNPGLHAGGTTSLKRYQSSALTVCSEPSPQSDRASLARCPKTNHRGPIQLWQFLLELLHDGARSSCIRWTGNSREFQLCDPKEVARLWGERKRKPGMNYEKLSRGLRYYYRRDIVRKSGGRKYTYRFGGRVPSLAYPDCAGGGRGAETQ
The note with it: protein: recombinant; tags: N-terminal GST; dsDNA, one strand shown. An outline of the steps:
as §1

The target in the next assay is T5, ELF3 (Homo sapiens, UniProt P78545 1-371).
T5 sequence: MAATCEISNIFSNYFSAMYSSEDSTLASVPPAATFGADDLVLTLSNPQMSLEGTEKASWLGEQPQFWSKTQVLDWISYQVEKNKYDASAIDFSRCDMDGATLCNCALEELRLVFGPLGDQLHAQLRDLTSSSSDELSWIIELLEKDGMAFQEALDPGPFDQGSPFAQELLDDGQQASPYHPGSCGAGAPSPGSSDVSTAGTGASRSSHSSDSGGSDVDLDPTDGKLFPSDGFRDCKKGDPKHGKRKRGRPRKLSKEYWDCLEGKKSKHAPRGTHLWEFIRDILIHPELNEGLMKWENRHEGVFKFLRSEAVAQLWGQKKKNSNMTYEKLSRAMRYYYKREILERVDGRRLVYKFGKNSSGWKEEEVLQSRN
The settings on record: protein: recombinant; tags: N-terminal GST; dsDNA, one strand shown. An outline of the steps: as §1

Another assay has as its target CRX (Homo sapiens, UniProt O43186 1-299). The settings on record: protein: recombinant; tags: N-terminal GST; dsDNA, one strand shown. An outline of the steps:
as §1

In a further assay the target is ETV1 (Homo sapiens, UniProt P50549 1-477). The settings on record: protein: recombinant; tags: N-terminal GST; dsDNA, one strand shown. An outline of the steps: as §1
The target in a further assay is T6, ERF (Homo sapiens, UniProt P50548 1-548).
T6 sequence: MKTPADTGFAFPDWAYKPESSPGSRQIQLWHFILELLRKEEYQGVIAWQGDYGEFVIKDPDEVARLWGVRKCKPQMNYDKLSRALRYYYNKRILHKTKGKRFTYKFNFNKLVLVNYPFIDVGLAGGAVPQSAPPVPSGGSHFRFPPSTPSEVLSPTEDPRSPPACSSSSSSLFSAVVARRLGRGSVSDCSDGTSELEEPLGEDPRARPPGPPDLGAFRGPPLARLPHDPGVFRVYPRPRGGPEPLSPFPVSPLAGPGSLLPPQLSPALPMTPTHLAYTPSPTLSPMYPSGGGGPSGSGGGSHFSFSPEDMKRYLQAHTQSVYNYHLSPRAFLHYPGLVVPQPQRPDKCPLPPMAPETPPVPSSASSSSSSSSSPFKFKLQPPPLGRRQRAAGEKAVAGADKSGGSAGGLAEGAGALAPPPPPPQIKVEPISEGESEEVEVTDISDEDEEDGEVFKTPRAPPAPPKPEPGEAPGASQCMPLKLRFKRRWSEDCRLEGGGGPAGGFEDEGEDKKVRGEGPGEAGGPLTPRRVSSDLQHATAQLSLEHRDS
The settings on record: protein: recombinant; tags: N-terminal GST; dsDNA, one strand shown. The procedure, abridged: as §1

A further assay deals with T7, ETV3L (Homo sapiens, UniProt Q6ZN32 1-361).
T7 sequence: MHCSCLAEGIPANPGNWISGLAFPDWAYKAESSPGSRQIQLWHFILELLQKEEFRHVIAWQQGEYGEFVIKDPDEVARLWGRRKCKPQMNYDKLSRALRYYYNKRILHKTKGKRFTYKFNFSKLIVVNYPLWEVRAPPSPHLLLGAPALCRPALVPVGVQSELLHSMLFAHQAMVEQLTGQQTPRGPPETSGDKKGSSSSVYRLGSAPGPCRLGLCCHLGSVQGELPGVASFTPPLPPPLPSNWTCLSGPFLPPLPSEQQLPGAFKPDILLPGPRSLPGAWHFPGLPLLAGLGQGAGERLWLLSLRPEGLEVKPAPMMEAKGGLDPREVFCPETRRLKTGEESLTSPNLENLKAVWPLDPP
The note with it: protein: recombinant; tags: N-terminal GST; dsDNA, one strand shown. An outline of the steps: as §1

In the next assay the target is T8, ETS2 (Homo sapiens, UniProt P15036 1-469).
T8 sequence: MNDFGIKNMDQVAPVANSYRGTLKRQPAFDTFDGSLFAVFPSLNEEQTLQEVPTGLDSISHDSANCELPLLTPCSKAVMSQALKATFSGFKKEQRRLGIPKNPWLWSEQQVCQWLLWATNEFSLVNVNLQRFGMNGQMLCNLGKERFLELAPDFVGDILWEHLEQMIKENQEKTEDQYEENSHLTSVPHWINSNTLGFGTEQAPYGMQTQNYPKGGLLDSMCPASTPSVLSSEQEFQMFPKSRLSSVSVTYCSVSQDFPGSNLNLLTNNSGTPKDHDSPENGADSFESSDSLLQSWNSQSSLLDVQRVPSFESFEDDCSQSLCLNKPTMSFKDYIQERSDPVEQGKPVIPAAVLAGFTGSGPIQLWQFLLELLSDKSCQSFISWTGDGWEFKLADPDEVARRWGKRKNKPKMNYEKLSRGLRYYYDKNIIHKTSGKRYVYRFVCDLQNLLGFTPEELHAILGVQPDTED
The note with it: protein: recombinant; tags: N-terminal GST; dsDNA, one strand shown. An outline of the steps:
as §1

The target in a further assay is T9, SPDEF (Homo sapiens, UniProt O95238 1-335).
T9 sequence: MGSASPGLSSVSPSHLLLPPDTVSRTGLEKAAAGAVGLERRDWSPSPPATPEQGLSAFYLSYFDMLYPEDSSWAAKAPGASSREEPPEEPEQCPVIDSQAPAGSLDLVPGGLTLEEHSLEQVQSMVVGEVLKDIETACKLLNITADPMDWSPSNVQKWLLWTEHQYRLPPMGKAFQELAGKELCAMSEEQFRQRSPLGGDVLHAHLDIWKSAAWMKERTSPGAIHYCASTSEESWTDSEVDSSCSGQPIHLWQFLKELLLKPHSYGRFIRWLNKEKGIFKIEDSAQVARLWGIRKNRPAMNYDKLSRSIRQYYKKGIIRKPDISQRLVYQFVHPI
The note with it: protein: recombinant; tags: N-terminal GST; dsDNA, one strand shown. An outline of the steps:
as §1

A further assay deals with T10, ETV7 (Homo sapiens, UniProt Q9Y603 1-341).
T10 sequence: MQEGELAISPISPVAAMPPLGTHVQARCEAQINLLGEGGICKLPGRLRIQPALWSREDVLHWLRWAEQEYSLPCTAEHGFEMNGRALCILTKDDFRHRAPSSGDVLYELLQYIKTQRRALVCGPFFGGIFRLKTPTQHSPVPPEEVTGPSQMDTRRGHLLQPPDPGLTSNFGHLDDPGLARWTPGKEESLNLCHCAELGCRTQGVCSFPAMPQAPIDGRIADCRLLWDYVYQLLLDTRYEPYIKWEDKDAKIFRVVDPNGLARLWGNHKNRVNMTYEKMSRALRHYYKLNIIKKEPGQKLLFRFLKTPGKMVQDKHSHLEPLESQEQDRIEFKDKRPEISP
The settings on record: protein: recombinant; tags: N-terminal GST; dsDNA, one strand shown. An outline of the steps: as §1

Another assay addresses T11, ELF5 (Homo sapiens, UniProt Q9UKW6-2 1-255).
T11 sequence: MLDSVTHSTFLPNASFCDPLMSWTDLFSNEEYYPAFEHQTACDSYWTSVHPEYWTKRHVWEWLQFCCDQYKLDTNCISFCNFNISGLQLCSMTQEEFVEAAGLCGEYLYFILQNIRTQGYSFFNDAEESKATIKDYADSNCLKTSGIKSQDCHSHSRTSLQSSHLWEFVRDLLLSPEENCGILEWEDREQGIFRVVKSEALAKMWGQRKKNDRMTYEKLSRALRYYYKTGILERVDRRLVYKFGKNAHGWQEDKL
The settings on record: protein: recombinant; tags: N-terminal GST; dsDNA, one strand shown. The procedure, abridged: as §1

For a further assay, the target named is T12, ETV3 (Homo sapiens, UniProt P41162-2 1-143).
T12 sequence: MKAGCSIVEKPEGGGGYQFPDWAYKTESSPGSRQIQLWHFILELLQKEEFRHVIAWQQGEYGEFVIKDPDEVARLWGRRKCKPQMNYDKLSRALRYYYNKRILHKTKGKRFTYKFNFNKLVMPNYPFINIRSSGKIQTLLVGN
The settings on record: protein: recombinant; tags: N-terminal GST; dsDNA, one strand shown. An outline of the steps:
as §1

The next assay concerns the target ETV6 (Homo sapiens, UniProt P41212 1-452). The settings on record: protein: recombinant; tags: N-terminal GST; dsDNA, one strand shown. The procedure, abridged:
as §1

Chain of HSF1 (Q00613 whole entry): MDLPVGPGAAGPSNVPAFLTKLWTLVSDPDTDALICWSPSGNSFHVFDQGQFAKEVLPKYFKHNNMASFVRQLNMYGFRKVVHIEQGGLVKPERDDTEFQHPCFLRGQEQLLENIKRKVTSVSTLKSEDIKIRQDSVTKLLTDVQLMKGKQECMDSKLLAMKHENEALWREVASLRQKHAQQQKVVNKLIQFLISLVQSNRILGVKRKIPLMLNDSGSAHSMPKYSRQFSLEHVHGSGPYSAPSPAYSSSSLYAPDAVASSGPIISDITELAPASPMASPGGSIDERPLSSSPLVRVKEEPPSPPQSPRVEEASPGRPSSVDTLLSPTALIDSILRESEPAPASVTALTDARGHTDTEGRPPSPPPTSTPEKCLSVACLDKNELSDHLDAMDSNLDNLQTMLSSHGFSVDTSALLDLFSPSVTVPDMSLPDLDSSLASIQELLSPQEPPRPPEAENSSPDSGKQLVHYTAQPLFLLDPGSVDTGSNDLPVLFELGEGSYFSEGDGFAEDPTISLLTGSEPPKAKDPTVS
Chain of ELF4 (Q99607 whole entry): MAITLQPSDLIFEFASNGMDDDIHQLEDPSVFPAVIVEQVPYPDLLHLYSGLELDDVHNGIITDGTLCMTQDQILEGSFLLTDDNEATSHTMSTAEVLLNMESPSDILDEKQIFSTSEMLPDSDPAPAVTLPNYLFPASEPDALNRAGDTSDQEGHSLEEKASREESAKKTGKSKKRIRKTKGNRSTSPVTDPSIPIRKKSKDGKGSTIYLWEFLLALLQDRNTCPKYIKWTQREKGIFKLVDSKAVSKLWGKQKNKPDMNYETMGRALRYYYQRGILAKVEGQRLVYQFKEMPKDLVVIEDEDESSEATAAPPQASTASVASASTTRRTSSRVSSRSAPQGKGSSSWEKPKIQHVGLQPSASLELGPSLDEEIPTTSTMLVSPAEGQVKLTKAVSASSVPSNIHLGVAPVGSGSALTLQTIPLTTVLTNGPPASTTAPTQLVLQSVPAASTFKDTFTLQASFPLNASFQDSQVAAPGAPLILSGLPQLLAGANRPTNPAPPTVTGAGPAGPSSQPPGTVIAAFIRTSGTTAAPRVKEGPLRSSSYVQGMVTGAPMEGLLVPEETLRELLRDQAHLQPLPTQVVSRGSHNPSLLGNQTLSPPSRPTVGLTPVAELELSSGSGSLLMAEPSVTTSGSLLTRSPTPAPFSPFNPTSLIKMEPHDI
Chain of CRX (O43186 whole entry): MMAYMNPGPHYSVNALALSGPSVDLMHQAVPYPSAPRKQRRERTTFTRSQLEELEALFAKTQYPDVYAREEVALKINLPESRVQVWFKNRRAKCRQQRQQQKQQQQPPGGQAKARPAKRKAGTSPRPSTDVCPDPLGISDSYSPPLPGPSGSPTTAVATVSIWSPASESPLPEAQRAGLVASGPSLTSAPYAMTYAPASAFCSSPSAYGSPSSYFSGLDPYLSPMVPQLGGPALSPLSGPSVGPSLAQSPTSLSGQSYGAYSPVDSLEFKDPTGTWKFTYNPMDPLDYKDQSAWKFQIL
Chain of ETV6 (P41212 whole entry): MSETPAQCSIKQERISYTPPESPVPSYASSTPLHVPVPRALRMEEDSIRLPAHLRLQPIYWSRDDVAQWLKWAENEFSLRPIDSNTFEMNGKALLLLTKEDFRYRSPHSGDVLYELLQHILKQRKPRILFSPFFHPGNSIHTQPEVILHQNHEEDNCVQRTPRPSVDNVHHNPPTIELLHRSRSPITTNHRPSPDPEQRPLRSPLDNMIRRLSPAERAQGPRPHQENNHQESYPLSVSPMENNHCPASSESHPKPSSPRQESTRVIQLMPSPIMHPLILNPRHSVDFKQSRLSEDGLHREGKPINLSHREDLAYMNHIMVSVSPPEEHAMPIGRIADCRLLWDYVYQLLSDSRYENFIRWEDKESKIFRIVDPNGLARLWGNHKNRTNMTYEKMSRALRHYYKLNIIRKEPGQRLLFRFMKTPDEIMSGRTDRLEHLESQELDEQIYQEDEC
Chain of ETV5 (P41161 whole entry): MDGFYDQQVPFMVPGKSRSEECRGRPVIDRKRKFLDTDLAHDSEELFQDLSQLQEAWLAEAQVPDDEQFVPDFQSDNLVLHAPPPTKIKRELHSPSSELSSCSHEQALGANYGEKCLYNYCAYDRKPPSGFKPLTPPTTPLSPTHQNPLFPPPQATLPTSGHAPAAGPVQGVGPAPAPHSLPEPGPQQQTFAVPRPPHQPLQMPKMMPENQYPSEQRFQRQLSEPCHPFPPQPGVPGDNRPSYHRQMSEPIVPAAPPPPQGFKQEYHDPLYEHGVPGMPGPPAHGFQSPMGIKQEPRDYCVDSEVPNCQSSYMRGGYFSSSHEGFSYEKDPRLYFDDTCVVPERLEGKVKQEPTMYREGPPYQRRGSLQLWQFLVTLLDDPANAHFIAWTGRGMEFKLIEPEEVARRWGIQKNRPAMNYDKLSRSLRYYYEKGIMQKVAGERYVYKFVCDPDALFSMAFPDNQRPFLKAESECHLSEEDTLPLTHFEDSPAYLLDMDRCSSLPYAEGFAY
Chain of ETV1 (P50549 whole entry): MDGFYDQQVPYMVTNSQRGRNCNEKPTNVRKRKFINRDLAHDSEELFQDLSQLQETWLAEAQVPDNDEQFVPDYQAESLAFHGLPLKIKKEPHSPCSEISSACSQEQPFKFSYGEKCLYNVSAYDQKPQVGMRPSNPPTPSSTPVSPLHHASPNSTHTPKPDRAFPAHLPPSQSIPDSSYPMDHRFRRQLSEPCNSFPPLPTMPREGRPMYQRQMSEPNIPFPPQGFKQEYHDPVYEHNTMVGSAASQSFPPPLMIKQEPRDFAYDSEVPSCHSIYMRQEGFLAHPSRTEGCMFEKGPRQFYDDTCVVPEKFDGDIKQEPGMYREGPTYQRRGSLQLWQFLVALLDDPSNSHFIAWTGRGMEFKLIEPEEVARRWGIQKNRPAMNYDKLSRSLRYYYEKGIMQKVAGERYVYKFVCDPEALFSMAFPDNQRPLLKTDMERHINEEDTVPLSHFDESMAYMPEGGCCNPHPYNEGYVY

In the case of CCCTCG, the binding signal was 1.19 fold enrichment (6-mer frequency, TF over GST control) with FEV; 1.19 fold enrichment (6-mer frequency, TF over GST control) with ETV5; 1.22 fold enrichment (6-mer frequency, TF over GST control) with HSF1; 1.25 fold enrichment (6-mer frequency, TF over GST control) in the assay with SPIC; 1.36 fold enrichment (6-mer frequency, TF over GST control) with ELF4; 1.36 fold enrichment (6-mer frequency, TF over GST control) with ELK4. Besides, the binding signal was 1.25 fold enrichment (6-mer frequency, TF over GST control) with ETV2; 1.17 fold enrichment (6-mer frequency, TF over GST control) in the assay with ELF3; 1.06 fold enrichment (6-mer frequency, TF over GST control) with CRX; 1.25 fold enrichment (6-mer frequency, TF over GST control) with ETV1; 1.24 fold enrichment (6-mer frequency, TF over GST control) in the assay with ERF; 1.24 fold enrichment (6-mer frequency, TF over GST control) in the assay with ETV3L. In addition, the binding signal was 1.29 fold enrichment (6-mer frequency, TF over GST control) with ETS2; 1.23 fold enrichment (6-mer frequency, TF over GST control) with SPDEF; 1.3 fold enrichment (6-mer frequency, TF over GST control) with ETV7; 1.19 fold enrichment (6-mer frequency, TF over GST control) with ELF5; 1.16 fold enrichment (6-mer frequency, TF over GST control) with ETV3; 1.18 fold enrichment (6-mer frequency, TF over GST control) with ETV6.

The record behind these values is article PMC7862700, “An all-to-all approach to the identification of sequence-specific readers for epigenetic DNA modifications on cytosine”.
